# Test results from PubChem BioAssay.
# The source made the active and inactive calls.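 Rule for the calls, unless noted: active = visually confirmed hit in the image check and inhibition above 20%; inconclusive = visually confirmed hit but inhibition not above 20%; inactive = no visual hit in the image check.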
# Legend:
# [1] = inhibitors of TNFa-induced NFkB p65 translocation, primary screen, imaging, HUVEC, MLSMR starter and 10KST1 sets (AID 438;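 active = inhibition above 20% together with a positive visual image hit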;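 note: compound added about 3h40 before a 20 min TNFalpha stimulation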;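 for inhibition: signal is the nuclear over cytoplasmic p65 intensity ratio per well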); conditions: HUVEC TNFa-induced p65 nuclear translocation; cell count: measured here: nuclei count (cytotoxicity indicator), at 2.08 µM; inhibition: at 2 µM, stronger effect = higher value, 0% TNFa-plus-vehicle, 100% no-TNFa wells
# [2] = inhibitors of mutant huntingtin aggregation, primary screen, imaging, exon1htt(103Q)mCFP cells, high-content imaging (AID 483;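 active = visual image review flags a hit and inhibition of aggregation exceeds 20%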;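 note: compound exposure lasted 3 days before fixation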;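 for nuclei count: percent of the per-plate median nuclei count of sample wells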); conditions: exon1htt(103Q)mCFP cell line, aggregate imaging, at 2 µM; inhibition of aggregation: stronger effect = higher value; nuclei count: measured here: cell count, toxicity
# [3] = inhibitors of E-selectin induction by TNFa, primary screen, imaging, HUVEC, immunofluorescence, MLSMR starter and 10KST1 sets (AID 487); conditions: HUVEC TNFalpha-induced E-selectin immunofluorescence imaging, at 2 µM; inhibition: stronger effect = higher value; nuclei count: measured here: cell number, toxicity;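 for inhibition: signal is fraction of cell area covered by stained E-selectin grains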;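 for nuclei count: 100% = median nuclei count of all wells on the same plate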
# [4] = target: Voltage-gated potassium channel subunit beta-2 (Rattus norvegicus) (UniProt P62483); test: KvBeta enzyme negative modulators, primary screen, biochemical, NADPH fluorescence (AID 622;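 active = fluorescence slope higher than the sample average by over 3 SD, cut at about -0.22 in these data, passing the limit was not always enough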;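 note: slope of raw intensity against log time taken from 70 to 1610 s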); conditions: recombinant KvBeta, 4-cyanobenzaldehyde reduction, at 10 µM, stronger effect = higher value
# [5] = target: Voltage-gated potassium channel subunit beta-2 (Rattus norvegicus) (UniProt P62483); test: KvBeta positive modulators, primary screen, biochemical, NADPH fluorescence (AID 623;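 active = NADPH fluorescence slope more negative than the mean of all samples by about 3 SD, 99.7% confidence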;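 note: fluorescence intensity change per second fitted from 20 to 320 s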); conditions: Recombinant KvBeta, NADPH fluorescence decrease slope, 10 min; at 10 µM; stronger effect = lower value
# [6] = target: Alpha-2C adrenergic receptor (Homo sapiens) (UniProt P18825); test: modulators of alpha2C/GIRK thallium flux, primary screen, cell-based, HEK293 alpha2C/GIRK1/2 (AID 624;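 active = fluorescence slope after compound addition differing from the mean of all screened samples at 99.7% confidence, in either direction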;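 note: slope of fluorescence ratio to pre-addition baseline per second over 15 to 24 s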); conditions: thallium flux BTC fluorescence, at 10 µM, actives lie on both sides
# [7] = inhibitors of Sendai virus-induced IRF3 signaling, primary screen, TLR/RLR signaling modifier project, cell-based, Sendai virus stimulus, luciferase, 10K MLSCN set (AID 602276;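 active = inhibition at or above 50% at 10 µM; inactive = inhibition below 50%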;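 note: firefly luciferase from ISG56 promoter only with Renilla not read in this screen; 0% = Sendai virus plus DMSO and 100% = medium plus DMSO without virus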); conditions: HEK293 RL24 IRF3 luciferase reporter, at 10 µM, stronger effect = higher value
# [8] = inhibitors of poly I:C-induced TLR3 signaling, primary screen, cell-based, poly I:C stimulus, luciferase, 10K MLSCN set (AID 602277;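 active = inhibition of the reporter signal at or above 50%; inactive = inhibition below 50%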); conditions: HEK293-TLR3 RL24 IRF3 luciferase reporter, at 10 µM, stronger effect = higher value
# Voltage-gated potassium channel subunit beta-2 (Rattus norvegicus), sequence (P62483 whole entry, looked up): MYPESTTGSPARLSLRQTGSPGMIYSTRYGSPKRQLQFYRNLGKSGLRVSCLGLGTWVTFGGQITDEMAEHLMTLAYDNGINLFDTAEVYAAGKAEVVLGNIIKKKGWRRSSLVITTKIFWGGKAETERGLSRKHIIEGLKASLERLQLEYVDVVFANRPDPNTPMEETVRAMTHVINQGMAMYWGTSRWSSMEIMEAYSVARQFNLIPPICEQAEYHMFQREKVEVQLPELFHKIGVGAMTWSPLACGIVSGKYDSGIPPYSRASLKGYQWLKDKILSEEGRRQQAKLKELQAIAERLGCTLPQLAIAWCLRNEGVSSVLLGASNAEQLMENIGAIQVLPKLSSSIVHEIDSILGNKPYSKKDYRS
# Alpha-2C adrenergic receptor (Homo sapiens), sequence (P18825 whole entry, looked up): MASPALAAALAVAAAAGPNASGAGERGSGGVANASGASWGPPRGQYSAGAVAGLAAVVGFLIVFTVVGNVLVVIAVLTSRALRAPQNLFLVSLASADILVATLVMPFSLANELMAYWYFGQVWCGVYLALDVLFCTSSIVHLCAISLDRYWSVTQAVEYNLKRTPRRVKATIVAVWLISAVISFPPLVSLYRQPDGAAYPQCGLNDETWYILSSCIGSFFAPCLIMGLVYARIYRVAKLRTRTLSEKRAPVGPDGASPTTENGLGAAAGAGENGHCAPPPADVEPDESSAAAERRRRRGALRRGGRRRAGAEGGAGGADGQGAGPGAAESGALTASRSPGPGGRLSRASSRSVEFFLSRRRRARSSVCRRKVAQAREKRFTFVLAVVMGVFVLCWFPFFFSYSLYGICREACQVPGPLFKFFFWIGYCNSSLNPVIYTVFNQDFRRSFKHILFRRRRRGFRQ
SMILES,cell count [1],inhibition [1],inhibition of aggregation [2],nuclei count [2],inhibition [3],nuclei count [3],fluorescence slope [4],NADPH fluorescence slope [5],slope [6],inhibition [7],inhibition [8]
COc1ccc(-c2noc(COc3ccc(C)c(C)c3)n2)cc1OC,334,2.7% (inactive),8.8% (inactive),97.9%,21.9% (inactive),108%,-0.316 (inactive),-6.4e-05 (inactive),0.00562 (inactive),-1.39% (inactive),98.1% (active)
Cc1cc(NC(=O)c2cc3ccccc3o2)cc(C)c1OCC(=O)N1CCOCC1,388,7.3% (inactive),-7% (inactive),121%,-11.8% (inactive),115%,-0.526 (inactive),-4.4e-05 (inactive),0.00621 (inactive),-1.27% (inactive),-52% (inactive)
CCCc1c(O)nc(SCC(=O)NCCc2ccc(OC)c(OC)c2)[nH]c1=O,581,-10.8% (inactive),5.3% (inactive),73.8%,38.4% (inactive),82.7%,-0.486 (inactive),-3.3e-05 (inactive),0.00432 (inactive),13.2% (inactive),13.9% (inactive)
COc1cccc(OCC(=O)Nc2ccccc2C(N)=O)c1,681,0.4% (inactive),9.9% (inactive),104%,-73.4% (inactive),110%,-0.517 (inactive),1.4e-05 (inactive),0.00589 (inactive),-50.2% (inactive),-121% (inactive)
COc1cccc(NC(=O)CSc2nnc(-c3cc(-c4ccccn4)nc4ccccc34)o2)c1,578,-14.5% (inactive),-14.5% (inactive),112%,-102% (inactive),141%,-0.57 (inactive),-2e-06 (inactive),0.00553 (inactive),1.87% (inactive),0.453% (inactive)
N#CC1=C(N)OC(c2ccccc2)=C(C#N)C1c1ccc2c(c1)OCO2 (stereo not drawn),609,-19.6% (inactive),6% (inactive),112%,29.2% (inactive),96.1%,-0.482 (inactive),-9.1e-05 (inactive),0.00651 (inactive),-16.2% (inactive),10.8% (inactive)
COc1cccc(C(=O)NCc2nnc(SCC(=O)Nc3nccs3)n2-c2ccccc2)c1,756,-9.1% (inactive),-1.7% (inactive),120%,-20.4% (inactive),107%,-0.626 (inactive),1.6e-05 (inactive),0.0057 (inactive),10.5% (inactive),35.1% (inactive)
Nc1cc(N)cc(-c2nc3ccccc3o2)c1,595,-1.3% (inactive),-3.7% (inactive),109%,-53.9% (inactive),116%,-0.56 (inactive),-4.4e-05 (inactive),0.00618 (inactive),-12.2% (inactive),-26% (inactive)
O=C1CCCC2=C1C(c1cccs1)n1nc(SCc3ccccc3F)nc1N2 (stereo not drawn),694,8.6% (inactive),16.5% (inactive),109%,-30.7% (inactive),79.7%,-0.505 (inactive),3.2e-05 (inactive),0.00593 (inactive),-24.2% (inactive),-0.597% (inactive)
COc1ccc2[nH]c(=O)c(CNC3CCCCC3)cc2c1,673,6.3% (inactive),3.5% (inactive),112%,-17.6% (inactive),90.1%,-0.452 (inactive),-3.4e-05 (inactive),0.00407 (inactive),6.87% (inactive),29% (inactive)
Cc1nn(-c2ccccc2)c(Cl)c1C(=O)NCC(=O)O,296,3.9% (inactive),-6.8% (inactive),100%,-22.6% (inactive),117%,-0.399 (inactive),-6.1e-05 (inactive),0.00396 (inactive),11.2% (inactive),25.8% (inactive)
O=C(O)C1CCCN1S(=O)(=O)c1ccc2ccccc2c1 (stereo not drawn),609,-3.4% (inactive),-2.3% (inactive),89.5%,-83.6% (inactive),106%,-0.627 (inactive),-2e-06 (inactive),0.00297 (inactive),-1.98% (inactive),-11.3% (inactive)
COc1ccc(N(CC(=O)Nc2ccc(F)c(Cl)c2)S(=O)(=O)c2c(C)noc2C)cc1,372,2.7% (inactive),-8.2% (inactive),99%,-23.6% (inactive),104%,-0.425 (inactive),1.3e-05 (inactive),0.00672 (inactive),16.5% (inactive),21.7% (inactive)
